ZTA counter = counter-screen for EBNA-1 inhibitors: inhibitors of Epstein-Barr virus ZTA; P03206; inhibition, % at 11 µM; 0.15% of 320,000 active; ZTA-DNA binding, fluorescence polarization; in the data active = inhibition above about 33%
Target sequence (P03206 whole entry, looked up): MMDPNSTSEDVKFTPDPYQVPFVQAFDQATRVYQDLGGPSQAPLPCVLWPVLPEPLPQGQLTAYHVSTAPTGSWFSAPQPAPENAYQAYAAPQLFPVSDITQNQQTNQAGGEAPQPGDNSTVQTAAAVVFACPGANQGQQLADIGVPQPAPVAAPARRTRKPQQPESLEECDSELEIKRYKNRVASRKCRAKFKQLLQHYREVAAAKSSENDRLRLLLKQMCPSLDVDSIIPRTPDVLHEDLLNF
NALP1 inh = blocks the NALP1 inflammasome reconstituted in yeast. 0.61% of 280,000 active. inhibition, % at 10 µM. S. cerevisiae NALP1/ASC/caspase-1 growth, X-gal OD620, 72 h; in the data active = inhibition mostly above about 24%, no sharp cut-off; inactive = mostly below about 32%
EBNA-1 inhibitor = blocks EBNA-1 binding to DNA; EBNA-1 DNA binding, fluorescence polarization; inhibition, % at 14.8 µM; 0.34% of 300,000 active; AID 1950; in the data active = inhibition above about 28%
PolyA inh = inhibitors of polyadenylation in S. cerevisiae. S. cerevisiae SKY197-pL101 polyadenylation reporter, beta-gal luminescence; efflux-impaired pdr1/pdr3 knockout yeast; score 100 = 6 SD above DMSO. activity score, % at 12 µM. 0.02% of 300,000 active. AID 1875;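 active = lowest replicate activity score at least 50, where 100 means six control SD above control mean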;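 note: yeast exposed to compound for 9 h at 30 °C; higher score means more reporter readthrough which indicates perturbed polyadenylation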
NLRP3 yeast inh = NALP3 inhibition in yeast; Yeast reconstituted NLRP3/ASC/caspase-1, beta-gal luminescence, 24 h; inhibition, % at 10 µM; 0.39% of 330,000 active; AID 2825;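 active = inhibition of 50% or more; inactive = inhibition below 50%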;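 note: plate controls were induced DMSO wells for no effect and uninduced yeast grown without galactose for full effect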
dFosB activator = activators of mouse delta FosB homodimer; activation, % at 25 µM; AID 493131; 0.99% of 340,000 active; P13346; purified delta FosB, TAMRA-CDK5 oligo fluorescence polarization; percent of positive-control signal above neutral wells;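 active = mean activation above about 17%, with every replicate also reaching it, limit read from the data, passing the limit was not always enough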
Target sequence (P13346 whole entry, looked up): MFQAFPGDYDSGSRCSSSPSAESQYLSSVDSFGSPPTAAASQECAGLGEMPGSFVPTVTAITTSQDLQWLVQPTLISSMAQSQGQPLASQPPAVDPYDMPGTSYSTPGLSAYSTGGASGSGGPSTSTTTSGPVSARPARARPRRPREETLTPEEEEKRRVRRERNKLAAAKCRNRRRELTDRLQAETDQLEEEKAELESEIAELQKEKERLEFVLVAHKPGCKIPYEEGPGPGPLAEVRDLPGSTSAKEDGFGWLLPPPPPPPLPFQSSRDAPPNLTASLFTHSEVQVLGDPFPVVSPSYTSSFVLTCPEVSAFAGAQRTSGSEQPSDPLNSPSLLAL
NALP3 confirm = confirmation of NALP3 inhibitors in yeast | AID 435006 | 81% of 1,300 active | shares compounds with NLRP3 yeast inh | inhibition, % at 10 µM | yeast expressing human NALP3, luminescence; in the data active = inhibition above about 48%
Casp1 ASC ctr = active in yeast caspase-1-ASC counter-screen for NALP3 inhibitors | inhibition, % at 10 µM | AID 488784 | 66% of 1,000 active | shares compounds with NLRP3 yeast inh | yeast expressing Caspase-1-ASC, luminescence counter screen
NALP3 retest = yeast NALP3 inhibition, confirmed on retest; shares compounds with NLRP3 yeast inh; yeast expressing human NALP3, luminescence read-out; inhibition, % at 10 µM; 53% of 1,000 active; AID 488794
* hit, by the source's call; . = no result given. Compounds with a hit are over-represented: about 2.2% of the library has one in this group of screens. Cut-off read from the data, not from the text of the source, unless noted: active = inhibition above about 50%; inactive = the rest.

SMILES	ZTA counter	NALP1 inh	EBNA-1 inhibitor	PolyA inh	NLRP3 yeast inh	dFosB activator	NALP3 confirm	Casp1 ASC ctr	NALP3 retest
CC1(C)SC(=Nc2ccccc2)N(S(=O)(=O)c2ccccc2)C1=O	16	30	5	9	10	5	.	.	.
Cc1ccc(C(=O)OC(C)CN2C(C)CCCC2C)cc1 (configuration not stated)	-17	-7	-3	-17	13	-5	.	.	.
CC1CC(C)(C)N(C(=O)CN2C(=O)c3ccccc3C2=O)c2ccccc21 (configuration not stated)	-21	-45	3	-17	52*	-2	10	.	.
CCC(C)N(C(=O)CSc1nnc(NC(C)C)s1)C1CCS(=O)(=O)C1 (configuration not stated)	-3	.	-3	-12	-11	1	.	.	.
CCC(=O)N1CCN(CCN=CC2=C(O)CC(c3cccs3)CC2=O)CC1 (configuration not stated)	0	-4	1	-14	56*	-2	56*	45	45
COc1ccc(Sc2cc(C(F)(F)F)nc(-c3ccccn3)n2)cc1	-5	6	3	17	51*	-19	64*	55*	45
C[C@@H](C[C@@H](O)[C@H](O)C(C)(C)O)[C@@H]1CC[C@]2(C)C3=CC[C@H]4C(C)(C)C(=O)CC[C@]4(C)[C@H]3CC[C@@]12C	-15	44*	9	-1	62*	-11	76*	.	.
CCN(CC)C(=O)Cn1cc(C(=O)C(=O)Nc2ccc3c(c2)OCCO3)c2ccccc21	-16	33	-12	-13	2	1	.	.	.
Cc1ccc(-c2cc(C(=O)N/N=C/c3ccco3)[nH]n2)cc1	-16	10	3	16	10	2	.	.	.
O=C(CCNc1ccccc1)c1ccc2c(c1)OCO2	-11	-8	2	16	56*	-10	64*	64*	46
NCCc1nnc(SCC(=O)Nc2ccc(Br)cc2)o1	2	3	8	-18	58*	-7	70*	53*	49
COc1cc(CNc2ccc(N3CCCCC3)cc2)ccc1OCC(=O)NC(C)(C)C	6	-24	-11	-24	31	-5	.	.	.
c1ccc2[nH]c(CSc3nc4ccccc4s3)nc2c1	-4	6	1	9	59*	3	75*	55*	61*
Nc1nc(NCc2ccccc2)nc(NCc2ccccc2)c1[N+](=O)[O-]	8	25	-8	-2	0	6	.	.	.
COc1ccc(S(=O)(=O)N2CCCCC2)cc1NS(=O)(=O)c1ccccc1	.	.	.	.	13	1	.	.	.
CC(C)CN(C(=O)COc1ccc(-c2nnco2)cc1)C1CCS(=O)(=O)C1 (configuration not stated)	11	10	5	1	11	-5	.	.	.
CCc1noc(C)c1C(=O)Nc1nc2c(F)cc(F)cc2s1	0	.	.	.	72*	-4	76*	79*	67*
COc1ccc(-c2cn3c4c(sc3n2)CCCC4)cc1	9	0	5	-19	52*	1	61*	49	45
O=S(=O)(c1ccc(Br)s1)N1CCN(c2ccc(F)cc2)CC1	-1	-37	-19	-26	55*	-2	65*	27	27
CCN(CC(=O)Nc1ccc2c(c1)OCCO2)S(=O)(=O)c1ccc(F)cc1	18	0	0	13	15	-3	.	.	.
CCc1noc(C)c1C(=O)Nc1ccc(C(F)(F)F)cc1	-8	15	2	0	50*	-6	62*	49	46
COc1cc(OC)c(S(=O)(=O)Nc2ccc(C(=O)O)cc2)cc1S(=O)(=O)Nc1ccc(C(=O)O)cc1	5	8	-1	23	-3	3	.	.	.
COc1ccccc1OCc1cc(C(=O)N2CCN(C)C(c3ccccc3)C2)no1 (configuration not stated)	4	0	-4	-8	36	-5	.	.	.
COc1ccc(N2CCN(CCNC(=O)c3c(C)cc(=O)oc3C)CC2)cc1	2	28*	-8	-11	67*	-6	80*	86*	91*
CCCCn1c(-c2csc3c2CCCC3)n[nH]c1=S	14	6	0	0	54*	.	66*	65*	55*
SMILES	ZTA counter	NALP1 inh	EBNA-1 inhibitor	PolyA inh	NLRP3 yeast inh	dFosB activator	NALP3 confirm	Casp1 ASC ctr	NALP3 retest
NC(=O)c1ccc(N2CCCCCC2)c([N+](=O)[O-])c1	2	-1	-2	-10	3	6	.	.	.
CN(C)c1ncc(CN2CCC(CO)(CCCc3ccccc3)CC2)s1	-25	6	-5	7	70*	-6	25	.	.
CCOc1ccc(NS(=O)(=O)c2cccc(C(=O)N3CCN(C/C=C/c4ccccc4)CC3)c2)cc1	.	.	.	.	.	-10	.	.	.
CC(C)COC(=O)N1CCN(S(=O)(=O)c2ccc3c(c2)CCC3)CC1	-2	.	.	.	53*	-3	51*	21	29
C[C@]12CCC(=O)C[C@@H]1CC[C@@H]1[C@@H]2CC[C@]2(C)[C@@H](C(=O)COC(=O)CCC(=O)O)CC[C@@H]12	14	29	1	15	54*	-5	77*	51*	47
COc1ccc(-c2cc(C(=O)Nc3cccnc3)no2)cc1OC	15	16	-3	5	14	8	.	.	.
Cc1cccc(Nc2nc(N)c([N+](=O)[O-])c(N3CCN(C)CC3)n2)c1	-5	14	-4	-5	11	-3	.	.	.
O=C1C(F)=CC(COC(c2ccccc2)(c2ccccc2)c2ccccc2)OC1n1cc(F)c(=O)[nH]c1=O (configuration not stated)	.	.	.	.	.	-34	.	.	.
O=C(OCC(=O)c1c[nH]c2ccccc12)c1ccco1	12	0	3	-11	12	-6	.	.	.
COC(=O)Oc1cncc(C(=O)O)c1	16	0	-4	5	25	2	.	.	.
NC(=S)N/N=C/c1ccccc1OCc1cccc(Cl)c1	-7	-4	-13	-23	56*	-4	67*	58*	40
CSc1ccc(S(=O)(=O)N2CCC(C(=O)NC3CC3)CC2)cc1	4	0	12	4	9	3	.	.	.
c1ccc(C2Nc3ccccc3C3OCCCC23)cc1 (configuration not stated)	0	10	2	-2	62*	-2	54*	42	58*
COc1ccc(-c2csc(NC(=O)c3ccc(C(C)(C)C)cc3)c2C(=O)O)cc1	8	.	-2	-14	87*	.	86*	95*	86*
CCn1c(-c2cc(-c3ccc(OC(C)C)cc3)nc3ccccc23)n[nH]c1=S	-9	-17	5	5	54*	-11	37	.	.
N#Cc1nc(-c2cccs2)oc1NCCc1ccccc1	-2	7	-11	31	71*	-2	77*	70*	63*
COc1ccc(NC(=O)/C(C#N)=C\c2ccc(Br)o2)cc1	0	.	-9	-9	14	-3	.	.	.
